# Experimental data published in publication PMC4336329 (PLoS ONE, 2015).
# The whole screen tested about 310,000 compounds, of which about 14,000 (4.5%) showed an effect of 50% or more. Effects have a minus sign here. The full list was thinned out, with strong results kept by preference.
# Molecular target: human ether-à-go-go-related gene (hERG) potassium channel (human, UniProt Q12809)
# Test: primary screen, population patch clamp on CHO cells stably expressing hERG; higher = less effect of the substance
# 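Further: peak tail current of the secondary pulse compared with the same well before compound.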
# Chain of human ether-à-go-go-related gene (hERG) potassium channel (Q12809 whole entry, looked up): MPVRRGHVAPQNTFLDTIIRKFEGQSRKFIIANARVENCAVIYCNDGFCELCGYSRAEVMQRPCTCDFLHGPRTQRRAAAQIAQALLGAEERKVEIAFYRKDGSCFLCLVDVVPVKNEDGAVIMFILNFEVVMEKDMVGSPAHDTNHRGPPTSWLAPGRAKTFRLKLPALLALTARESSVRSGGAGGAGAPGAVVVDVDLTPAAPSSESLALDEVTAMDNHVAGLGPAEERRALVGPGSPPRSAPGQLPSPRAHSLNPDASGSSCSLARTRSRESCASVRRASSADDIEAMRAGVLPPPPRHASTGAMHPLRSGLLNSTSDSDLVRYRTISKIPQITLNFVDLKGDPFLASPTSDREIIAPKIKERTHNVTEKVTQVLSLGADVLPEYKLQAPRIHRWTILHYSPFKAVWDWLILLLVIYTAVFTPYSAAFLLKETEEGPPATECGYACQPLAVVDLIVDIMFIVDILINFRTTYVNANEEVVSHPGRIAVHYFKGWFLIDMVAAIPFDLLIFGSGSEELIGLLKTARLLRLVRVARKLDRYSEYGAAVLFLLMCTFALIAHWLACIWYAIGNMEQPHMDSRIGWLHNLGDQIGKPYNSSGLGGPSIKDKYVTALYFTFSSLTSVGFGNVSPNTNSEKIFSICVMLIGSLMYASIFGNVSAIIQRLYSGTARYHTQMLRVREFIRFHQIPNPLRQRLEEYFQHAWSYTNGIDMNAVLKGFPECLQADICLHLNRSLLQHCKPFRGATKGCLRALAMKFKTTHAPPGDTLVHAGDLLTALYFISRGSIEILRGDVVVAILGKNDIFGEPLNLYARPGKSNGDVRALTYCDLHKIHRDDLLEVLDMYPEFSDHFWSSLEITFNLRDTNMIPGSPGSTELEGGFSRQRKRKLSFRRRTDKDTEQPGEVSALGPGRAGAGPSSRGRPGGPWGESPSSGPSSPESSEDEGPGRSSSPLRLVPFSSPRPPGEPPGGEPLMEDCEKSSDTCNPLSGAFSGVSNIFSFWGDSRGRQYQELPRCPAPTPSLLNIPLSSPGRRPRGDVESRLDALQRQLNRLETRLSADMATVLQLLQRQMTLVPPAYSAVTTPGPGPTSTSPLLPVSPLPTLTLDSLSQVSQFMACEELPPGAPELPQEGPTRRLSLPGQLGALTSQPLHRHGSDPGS
row,Compound,"hERG current change (%, negative = inhibition) at 10uM"
1,O=C(COc1ccc(S(=O)(=O)NC2CCCCC2)cc1)NCCC1=CCCCC1,2.33%
2,CCc1nc(SCc2ccccc2C#N)n[nH]1,13.4%
3,COC(=O)CCC(=O)N1CCCC(CNS(=O)(=O)c2ccc(OC)cc2)C1 (centres unmarked),39.4%
4,O=C(NCCN1CCOCC1)c1cc2ccccc2oc1=O,-1.87%
5,CCOc1cccc2sc(N(CCN(CC)CC)C(=O)c3cccc([N+](=O)[O-])c3)nc12.Cl,-75%
6,Cc1cc(C(=O)Nc2c(F)cc(F)cc2Br)n(-c2ccccc2)n1,16%
7,O=C(Nc1ccc(O)c(-c2nc3ccccc3s2)c1)c1cccs1,-9.79%
8,O=C(CN1C(=O)NC2(CCCCCC2)C1=O)N1CCN(S(=O)(=O)c2ccc(Cl)cc2)CC1,-23.9%
9,COc1ccc(-c2noc(N3CCC(C(=O)NCCCN4CC(C)CC(C)C4)CC3)n2)cc1 (centres unmarked),-18.1%
10,O=C(Nc1cc(Cl)ccc1O)C1CC(c2ccccc2Cl)=NO1 (centres unmarked),20.3%
11,COc1ccc(C(=O)N/C(=C\c2cn(S(=O)(=O)N(C)C)c3ccccc23)C(=O)N2CCN(C)CC2)cc1,-50.8%
12,O=C(CSc1nnc2ccc(-c3cccnc3)nn12)Nc1ccccc1F,-39.2%
13,CCNC(=O)NC(=O)CN(C)c1ccccc1,10.5%
14,Cc1oc(-c2cc(F)ccc2F)nc1CN1CCC(C(=O)N2CCOCC2)CC1,-42.8%
15,Cc1ccc(S(=O)(=O)N2CCCCC2)cc1NC(=O)c1cc(=O)[nH]c2ccccc12,-6.61%
16,COc1ccc(CC(=O)NCC2CCCN(Cc3ccc(OC(F)(F)F)cc3)C2)cc1 (centres unmarked),-63.7%
17,O=C(CN1CCN(S(=O)(=O)N2CCOCC2)CC1)Nc1cc(Cl)ccc1Cl,-55.2%
18,Cl.OC(CN1CCN(Cc2ccccc2)CC1)c1ccc(F)cc1 (centres unmarked),-67.9%
19,O=C(CN1CCN(S(=O)(=O)c2ccc(Br)cc2)CC1)Nc1ccccc1F,-62.5%
20,COc1cccc(NC(=O)NCC2CCN(Cc3ccc(F)cc3)CC2)c1,-47.4%
21,CCCOC(=O)c1ccc(OCC(O)CN2CCN(C(=O)c3ccccc3)CC2)cc1.Cl (centres unmarked),-73.7%
22,CCOCCCn1c(=NC(=O)c2ccc(OC)c(OC)c2)c(C#N)cc2c(=O)n3cccc(C)c3nc21,-63.4%
23,OC(CNc1nc(-c2cccnc2)nc2ccccc12)c1ccccc1 (centres unmarked),-36.4%
24,OCc1nc2ccccc2n1CCCCOc1ccccc1,0.828%
25,COc1cccc(CN2CCCC(CNC(=O)c3ccc(F)cc3)C2)c1OC (centres unmarked),-49.1%

row,Compound,"hERG current change (%, negative = inhibition) at 10uM"
1,O=C(O)c1ccc(COCC(F)(F)C(F)F)o1,16%
2,CCN(CC(=O)NCc1ccc(F)cc1)Cc1nc2cc(Cl)ccc2c(=O)[nH]1,-72.6%
3,O=C(CN1CCN(c2ccc(F)cc2)CC1)Nc1nccs1,-1.39%
4,O=C(NCCNCc1ccc(F)cc1)c1ccco1.O=C(O)C(=O)O,9.99%
5,COc1cccc(-c2nn(-c3ccccc3)cc2C(=O)O)c1,1.11%
6,Cc1cc(C(=O)C(C)Sc2cccc[n+]2[O-])c(C)n1-c1ccc(Cl)cc1 (centres unmarked),-12.8%
7,S=c1[nH]nc(COc2ccccc2)n1/N=C/c1ccc(Br)s1,-18.8%
8,O=C(C1COc2ccccc2O1)N1CCOCC1 (centres unmarked),10.5%
9,CC1CC(C)CN(C(=O)c2ccc3ccccc3c2)C1 (centres unmarked),-19.2%
10,Cn1nc([N+](=O)[O-])nc1N1CCOCC1,23.7%
11,CC(=O)N1CC[n+]2c(-c3ccc([N+](=O)[O-])cc3)csc21.[Br-],-68.9%
12,O=[N+]([O-])c1ccc2c(c1Nc1ccccc1Cl)=NC1(CCCCC1)N=2,3.29%
13,C=CCn1c(=O)c2c(nc3n2CCCN3CCc2ccc(OC)c(OC)c2)n(C)c1=O,-79.6%
14,Cl.c1ccc(-c2ccc(OCCN3CCOCC3)cc2)cc1,3.74%
15,CC1(c2ccccc2)NC(=O)N(CC(=O)N2CCN(S(=O)(=O)c3cccc([N+](=O)[O-])c3)CC2)C1=O (centres unmarked),5.57%
16,O=S(=O)(NCc1ccccc1)c1ccc(Cl)c(S(=O)(=O)NCc2ccccc2)c1,-33%
17,COc1ccnc(CN(C)C(=O)C2CCC(=O)N(Cc3cccc(C(F)(F)F)c3)C2)c1 (centres unmarked),-18.6%
18,Cc1ccc(C(C(=O)NC2CCCCC2)N(C(=O)c2csnn2)C2CCCC2)o1 (centres unmarked),-7.71%
19,O=C(/C(C=Nc1ccc(Br)cc1)=C(/O)c1ccco1)C(F)(F)F,-52.6%
20,Cc1ccc(N2CC(C(=O)N3CCC4(CC3)CC(=O)c3ccccc3O4)CC2=O)cc1C (centres unmarked),-71.3%
21,Cc1c(C)c2cc(Cl)c(OCC(=O)NCCCn3ccnc3)cc2oc1=O,-2.59%
22,Cc1nc2ncccn2c1-c1csc(Nc2ccccc2)n1,-54.7%
23,O=C(CCNS(=O)(=O)/C=C/c1ccccc1)NCCc1c[nH]c2ccccc12,3.88%
24,CCOC(NC(=O)c1ccccc1)C(NC(=O)c1ccccc1)OCC (centres unmarked),-0.069%
25,CCn1ncc(/C=C2/SC(=S)NC2=O)c1C,23.6%
